Viability and inhibition data for 40 compounds are collected here from PubChem BioAssay.

Activity calls are given as the source filed them. Cut-off read from the data, not from the text of the source: active = inhibition above about 31%; inactive = the rest.

A short description of the first assay: reversal of MRP1-mediated doxorubicin resistance, pilot screen, H69AR cells, doxorubicin co-treatment (AID 601). The note with it: H69AR cells, CellTiter-Glo, 72 h; compound alone cytotoxicity; at 10 µM. For orientation: In ATP-based viability assays light output follows the ATP content of the culture.
Broadly, the viability is a read-out of living cells in per cent, often relative to untreated cells. As for `O=C1OCCC1NC1=NCCC1` (stereo not given), the viability was determined as 100%.
Still for that read-out and setting: with `CN1C(=O)N(C)C(=O)C2(Cc3ccccc3N3CCOCC32)C1=O` (stereo not given) the figure was 102%; with `O=c1[nH]c(=O)n(Cc2ccco2)c(O)c1C=NCCCn1ccnc1`, 95.2%; with `CC1CCC(C(=O)NC(C(=O)N2CCC3(CC2)OCCO3)C(C)C)CC1` (stereo not given), 99.5%.
On to `COc1ccccc1N1CCN(Cc2cccc(OC)c2O)CC1`, for which the viability worked out at 91.6%.
As to `O=C1CC(c2ccccc2)CC(O)=C1C=NCCN1CCN(C(=O)Cc2ccccc2)CC1` (stereo not given), the viability stood at 92.1%.
For `OCCOCC#CCN1CCOCC1`, the viability turned out to be 93.8%.
Still for that read-out and setting: under `NC(=O)CSP(=O)(c1ccccc1)c1ccccc1` stands 102%; under `CC1(C)C(c2ccccc2)=NC(c2cccnc2)N1O` (stereo not given), 95.3%; under `CCCCCCC(N)CC(=O)O` (stereo not given), 94.8%.
On the same count and under the same terms, with `CCN(CC)CCN=Cc1c(O)n(CCC2=CCCCC2)c(=O)[nH]c1=O` the figure was 74.7%; with `CCN1c2nc3c(C)cccn3c(=O)c2CC2(C(=O)N(C)C(=O)N(C)C2=O)C1C` (stereo not given), 91.4%.
`C=CCn1c(O)c(C=NCCN(C)C)c(=O)[nH]c1=O`: the viability is 97.2%.
Still for that read-out and setting: under `Cc1ccccc1NC1=NCCCS1` stands 95.1%.
In the case of `CN1CCC(N(C)c2ncnc3ccc(Br)cc23)CC1`, the viability is 87.9%.
In the case of `O=c1[nH]c(=O)n(Cc2ccccc2)c(O)c1C=NCCCO`, the viability was determined as 117%.
Still for that read-out and setting: under `O=C1CC(N2CCC(n3c(=O)[nH]c4ccccc43)CC2)C(=O)N1c1ccc(F)cc1` (stereo not given) stands 103%; under `Cc1cc(NC(=O)COC(=O)c2c(C)nn(Cc3ccccc3)c2Cl)no1`, 105%.
Still for that read-out and setting: with `CN(C)c1cc(N)c2c(n1)CCC2` (tested in a mixture with another compound) the figure was 86.1%; with `c1ccc(C2CC3CC(c4ccco4)N2O3)cc1` (stereo not given), 113%.
Regarding `c1cncc(CNC2=NCCCCC2)c1`, the viability was found to be 97.4%.
Still for that read-out and setting: under `C=CCn1c(O)c(C(C)=NCc2cccnc2)c(=O)[nH]c1=O` stands 92.2%; under `NCCc1ccc(O)cc1`, 96.2%; under `COc1ccc(C(=O)C(C)(C)NO)cc1`, 86.5%.
As to `CCOC(=O)c1cccc([P+](=O)O)c1`, the viability was 96.5%.
The same measure, in the same setting: with `O=C(CCCOc1ccc(Cl)cc1Cl)N1CCC2(CC1)OCCO2` the figure was 92.5%.
The same measure, in the same setting: with `CCCCOc1ccc(CN2CCN(CCO)CC2)cc1` the figure was 90.1%.
The same measure, in the same setting: under `CSc1ccc(CNC2CN3CCC2CC3)cc1` (stereo not given) stands 89.1%; under `CCCCn1c(O)c(C(C)=NCCc2ccccc2)c(=O)[nH]c1=O`, 100%; under `O=C(c1sc2ccccc2c1Cl)N1CCC2(CC1)OCCO2`, 109%.
With `N#Cc1ccccc1Cn1cc(C(=O)c2ccco2)c2ccccc21`, the viability amounted to 82%.
The same measure, in the same setting: under `COc1ccc(CC2C(=O)NC(=O)NC2=O)c(OC)c1` stands 106%.
With `CCCCn1c(O)c(C(CC)=Nc2cccc(C(=O)O)c2)c(=O)[nH]c1=O`, the viability worked out at 102%.
For the compound `COc1cc(C2NCc3ccccc3-n3cccc32)ccc1O` (stereo not given), the viability came out at 101%.
Take `Cc1ccc(CS(=O)(=O)CCC(=O)N2CCC3(CC2)OCCO3)cc1`: the viability came out at 97.7%.
With `COc1cc(/C=N/n2cnnc2)ccc1OC(=O)N(C)C`, the viability was 102%.
On the same count and under the same terms, with `CC#CP(=O)(OCC)C(O)(c1ccccc1)C(F)(F)F` (stereo not given) the figure was 96.9%; with `CCOC(=O)C(O)(c1ccc(N(CC)C(=O)OC)cc1)C(F)(F)F` (stereo not given), 109%; with `CC(C)(C)C(O)C(Oc1ccc(Cl)cc1)n1cncn1` (stereo not given), 87.2%.
Same read-out and setting: under `COC(=O)c1c(C)n(Cc2ccc3c(c2)OCO3)c2ccc(O)cc12` stands 105%.

Another assay is described as follows: 384-well plate pilot, post-Golgi transport modulator project, inhibition of yeast transport mutant growth (AID 636). The note with it: absorbance 615 nm, about 18 h, stronger effect = higher value.
What is called inhibition is the drop in the measured response relative to a control, in per cent. For the compound `O=C1OCCC1NC1=NCCC1` (stereo not given), the inhibition was -0.78% (inactive).
On the same count and under the same terms, with `CN1C(=O)N(C)C(=O)C2(Cc3ccccc3N3CCOCC32)C1=O` (stereo not given) the figure was -6.8% (inactive).
With `O=c1[nH]c(=O)n(Cc2ccco2)c(O)c1C=NCCCn1ccnc1`, the inhibition was 0.77% (inactive).
Still for that read-out and setting: with `CC1CCC(C(=O)NC(C(=O)N2CCC3(CC2)OCCO3)C(C)C)CC1` (stereo not given) the figure was -6.36% (inactive).
The same measure, in the same setting: with `COc1ccccc1N1CCN(Cc2cccc(OC)c2O)CC1` the figure was -5% (inactive); with `O=C1CC(c2ccccc2)CC(O)=C1C=NCCN1CCN(C(=O)Cc2ccccc2)CC1` (stereo not given), -0.26% (inactive).
For the compound `OCCOCC#CCN1CCOCC1`, the inhibition is -1.45% (inactive).
Turning to `NC(=O)CSP(=O)(c1ccccc1)c1ccccc1`, the inhibition was -8.53% (inactive).
As for `CC1(C)C(c2ccccc2)=NC(c2cccnc2)N1O` (stereo not given), the inhibition was -6.76% (inactive).
Consider `CCCCCCC(N)CC(=O)O` (stereo not given), for which the inhibition was -1.69% (inactive).
Still for that read-out and setting: under `CCN(CC)CCN=Cc1c(O)n(CCC2=CCCCC2)c(=O)[nH]c1=O` stands -5.84% (inactive).
Still for that read-out and setting: under `CCN1c2nc3c(C)cccn3c(=O)c2CC2(C(=O)N(C)C(=O)N(C)C2=O)C1C` (stereo not given) stands -4.59% (inactive).
In the case of `C=CCn1c(O)c(C=NCCN(C)C)c(=O)[nH]c1=O`, the inhibition was -0.39% (inactive).
Take `Cc1ccccc1NC1=NCCCS1`: the inhibition is -4.61% (inactive).
Take `CN1CCC(N(C)c2ncnc3ccc(Br)cc23)CC1`: the inhibition is -6.1% (inactive).
Still for that read-out and setting: with `O=c1[nH]c(=O)n(Cc2ccccc2)c(O)c1C=NCCCO` the figure was -6.13% (inactive).
Same read-out and setting: under `O=C1CC(N2CCC(n3c(=O)[nH]c4ccccc43)CC2)C(=O)N1c1ccc(F)cc1` (stereo not given) stands -4.74% (inactive); under `Cc1cc(NC(=O)COC(=O)c2c(C)nn(Cc3ccccc3)c2Cl)no1`, -4.27% (inactive).
On the same count and under the same terms, with `CN(C)c1cc(N)c2c(n1)CCC2` (tested in a mixture with another compound) the figure was -4.49% (inactive); with `c1ccc(C2CC3CC(c4ccco4)N2O3)cc1` (stereo not given), -0.4% (inactive); with `c1cncc(CNC2=NCCCCC2)c1`, -0.78% (inactive).
For `C=CCn1c(O)c(C(C)=NCc2cccnc2)c(=O)[nH]c1=O`, the inhibition is -6.49% (inactive).
Consider `NCCc1ccc(O)cc1`, for which the inhibition is -5% (inactive).
On to `COc1ccc(C(=O)C(C)(C)NO)cc1`, for which the inhibition is -6.49% (inactive).
On the same count and under the same terms, under `CCOC(=O)c1cccc([P+](=O)O)c1` stands 3.95% (inactive).
Still for that read-out and setting: under `O=C(CCCOc1ccc(Cl)cc1Cl)N1CCC2(CC1)OCCO2` stands -5% (inactive); under `CCCCOc1ccc(CN2CCN(CCO)CC2)cc1`, 1.17% (inactive).
With `CSc1ccc(CNC2CN3CCC2CC3)cc1` (stereo not given), the inhibition is -3.47% (inactive).
For the compound `CCCCn1c(O)c(C(C)=NCCc2ccccc2)c(=O)[nH]c1=O`, the inhibition is -0.26% (inactive).
Same read-out and setting: under `O=C(c1sc2ccccc2c1Cl)N1CCC2(CC1)OCCO2` stands 0.13% (inactive); under `N#Cc1ccccc1Cn1cc(C(=O)c2ccco2)c2ccccc21`, -4.32% (inactive); under `COc1ccc(CC2C(=O)NC(=O)NC2=O)c(OC)c1`, 2.8% (inactive).
On the same count and under the same terms, under `CCCCn1c(O)c(C(CC)=Nc2cccc(C(=O)O)c2)c(=O)[nH]c1=O` stands -2.67% (inactive); under `COc1cc(C2NCc3ccccc3-n3cccc32)ccc1O` (stereo not given), -5.79% (inactive); under `Cc1ccc(CS(=O)(=O)CCC(=O)N2CCC3(CC2)OCCO3)cc1`, -4.87% (inactive).
For the compound `COc1cc(/C=N/n2cnnc2)ccc1OC(=O)N(C)C`, the inhibition was -4.21% (inactive).
As to `CC#CP(=O)(OCC)C(O)(c1ccccc1)C(F)(F)F` (stereo not given), the inhibition was -2.93% (inactive).
On the same count and under the same terms, with `CCOC(=O)C(O)(c1ccc(N(CC)C(=O)OC)cc1)C(F)(F)F` (stereo not given) the figure was -5.53% (inactive); with `CC(C)(C)C(O)C(Oc1ccc(Cl)cc1)n1cncn1` (stereo not given), -4.46% (inactive).
For `COC(=O)c1c(C)n(Cc2ccc3c(c2)OCO3)c2ccc(O)cc12`, the inhibition was -3.6% (inactive).
